The record followed here is PubChem BioAssay (NCI).

The panel holds about 79,000 compounds, 15% with a hit somewhere; the sample as a whole holds those more often. Unmarked numbers belong to inactive results. Activity calls are given as the source filed them. No stated cut-off is given here; in the data, active means growth inhibition above about 70%; inactive means the rest.

This assay is described as follows: NCI Yeast Anticancer Drug Screen. Data for the mlh1 rad18 strain (AID 175). The conditions noted are these: S. cerevisiae mlh1 rad18 strain growth inhibition; at 50.0 µM (retest, dose inferred, filed as 5.0); stronger effect = higher value. A digest of the protocol: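 Read-out is yeast growth inhibition, calculated against vehicle-only controls. The compound was applied to a strain engineered with DNA damage repair alterations.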
On to `CCCCN(CCC(=O)O)c1ccc(/C=C\c2ccnc3ccccc23)cc1`, for which the growth inhibition was 89% (active). As to `CC1CC(N)=NC1C(=O)NCCC#N` (centres undefined), the growth inhibition is 11%. The figure for `O=C(CC1(O)CCCCC1)OC1CCCC1` is 10%; for `CN(C)c1nc(-c2ccccc2)cc(-c2ccc(O)cc2)n1` it is 88% (active). The result for `Oc1cc(C(c2ccccc2)c2ccccc2)c2ccccc2c1O` reads 1%. The figure for `C(=P(c1ccccc1)(c1ccccc1)c1ccccc1)[P+](c1ccccc1)(c1ccccc1)c1ccccc1` is 99% (active); for `COC(=O)c1ccc(CCc2cc(O)ccc2O)cc1` it is 99% (active). Turning to `CCCCCCCCCCN`, the growth inhibition was 36%. The result for `CC[N-]c1nncs1.CC[N-]c1nncs1.CC[N-]c1nncs1.CC[N-]c1nncs1.[Cl][Rh][Cl]` reads 95% (active); that for `CC(C)C1=CC23CCC4C(C)(C(=O)O)CCCC4(C)C2CC1CC3C#N` (centres undefined), 39%. The result for `COc1ccc(/C(Cl)=C(\C=O)c2ccc(Cl)cc2)cc1` reads 27%. Take `CCOC(=O)Cc1csc(/N=C\c2c(O)c3ccccc3oc2=O)n1`: the growth inhibition is 45%. The figure for `Cc1cccc(/C=N/NC(=S)Nc2ccccc2)n1` is 100% (active); for `Nc1nn2c(C(Br)Br)cc(C(Br)Br)nc2c1[N+](=O)[O-]` it is 100% (active).

On to `c1ccc2nc3ccccc3nc2c1`, for which the growth inhibition is 65%. The figure for `O=c1ccc2nc3ccccc3ccc-2c1` is -110%; for `C=CCOCC(C)OC(=O)C(C)C` (centres undefined) it is -117%.

Regarding `CCCCCCOC(=O)CCC(=O)OCCCCCC`, the growth inhibition was -9%. Turning to `CC(=O)C(C(C)=O)C1C=CC=CC=C1`, the growth inhibition was 92% (active).
